Test results: PMC5700166
Changes are numbered by the printed parent chain.

Assays:
Assay in all cases: protein-binding microarray (PBM); PBM: ~300 nM protein, 6 mM HEPES pH 7.8, 80 mM KCl, 0.5 mM EDTA, 0.5 mM EGTA, 6% glycerol, 35 ng/ul poly-dIdC, 1% milk, 1 h, room temperature; Ap Aiptasia and Nv Nematostella (sea anemones) / Co Capsaspora / Aq Amphimedon (sponge) / Dm Drosophila / Hu human; RHD is the Rel homology domain; high values mean tight binding
Conditions in all cases: dsDNA, one strand shown
GST-Ap-NF-kB RHD = target: T1, GST-Ap-NF-kB RHD (Exaiptasia pallida (Aiptasia), UniProt A0A913YAJ5 2-422)
T1 sequence: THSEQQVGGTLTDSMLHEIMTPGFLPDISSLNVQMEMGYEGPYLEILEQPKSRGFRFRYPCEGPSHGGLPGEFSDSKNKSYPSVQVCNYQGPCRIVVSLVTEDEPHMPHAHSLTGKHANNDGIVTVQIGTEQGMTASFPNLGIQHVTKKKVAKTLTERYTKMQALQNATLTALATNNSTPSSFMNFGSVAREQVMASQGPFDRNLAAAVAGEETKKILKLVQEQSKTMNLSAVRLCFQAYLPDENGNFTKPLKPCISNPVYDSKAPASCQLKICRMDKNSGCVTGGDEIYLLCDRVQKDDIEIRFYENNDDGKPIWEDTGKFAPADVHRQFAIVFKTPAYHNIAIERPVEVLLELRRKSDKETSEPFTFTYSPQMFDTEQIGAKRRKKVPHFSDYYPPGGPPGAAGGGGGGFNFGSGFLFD

[1] = target: T2, GST-Nv-NF-kB (Cys allele) (Nematostella vectensis, UniProt E5G601 2-411)
T2 sequence: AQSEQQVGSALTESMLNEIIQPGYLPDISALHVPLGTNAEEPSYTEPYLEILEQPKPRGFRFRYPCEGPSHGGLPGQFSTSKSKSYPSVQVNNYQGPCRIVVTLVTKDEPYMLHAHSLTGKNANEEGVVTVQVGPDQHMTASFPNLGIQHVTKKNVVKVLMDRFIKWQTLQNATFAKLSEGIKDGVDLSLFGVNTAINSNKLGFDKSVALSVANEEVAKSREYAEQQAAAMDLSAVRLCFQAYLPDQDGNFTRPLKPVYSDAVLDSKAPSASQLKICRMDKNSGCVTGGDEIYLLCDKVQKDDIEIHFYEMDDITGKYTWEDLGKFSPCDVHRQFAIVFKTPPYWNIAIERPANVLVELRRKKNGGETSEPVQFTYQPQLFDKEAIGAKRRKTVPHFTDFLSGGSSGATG

[2] = target: T3, GST-Nv-NF-kB (Ser allele) (Nematostella vectensis, UniProt A7UNT2 2-411)
T3 sequence: T2 sequence with Q21R, C66S, S207N, E215Q, V217A, E225K, A268E, D399E

GST-Co-NF-kB = target: T4, GST-Co-NF-kB (Capsaspora owczarzaki, UniProt F1ARL5 200-546)
T4 sequence: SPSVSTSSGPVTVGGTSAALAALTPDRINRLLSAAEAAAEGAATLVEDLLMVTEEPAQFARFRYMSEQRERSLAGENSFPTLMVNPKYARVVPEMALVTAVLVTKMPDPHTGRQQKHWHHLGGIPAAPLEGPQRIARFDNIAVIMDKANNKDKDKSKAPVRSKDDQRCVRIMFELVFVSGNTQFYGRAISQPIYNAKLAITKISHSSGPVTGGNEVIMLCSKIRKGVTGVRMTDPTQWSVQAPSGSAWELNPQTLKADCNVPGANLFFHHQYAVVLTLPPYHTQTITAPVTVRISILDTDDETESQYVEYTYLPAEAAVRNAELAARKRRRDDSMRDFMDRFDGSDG

GST-Dm-Relish = target: T5, GST-Dm-Relish (Drosophila melanogaster, UniProt Q94527 99-473)
T5 sequence: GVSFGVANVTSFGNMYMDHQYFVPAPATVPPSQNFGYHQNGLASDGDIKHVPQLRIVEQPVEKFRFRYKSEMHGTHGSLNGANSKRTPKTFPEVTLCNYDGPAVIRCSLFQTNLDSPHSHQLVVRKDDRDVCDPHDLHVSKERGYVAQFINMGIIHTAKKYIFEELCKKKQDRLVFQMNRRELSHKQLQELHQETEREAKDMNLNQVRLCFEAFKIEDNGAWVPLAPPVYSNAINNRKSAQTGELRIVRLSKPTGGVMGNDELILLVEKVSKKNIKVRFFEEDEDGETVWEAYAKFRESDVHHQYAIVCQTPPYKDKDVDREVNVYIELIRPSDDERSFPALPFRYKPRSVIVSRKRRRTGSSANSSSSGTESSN

GST-Aq-NF-kB = target: T6, GST-Aq-NF-kB (Amphimedon queenslandica, UniProt A9Y5G7 2-389)
T6 sequence: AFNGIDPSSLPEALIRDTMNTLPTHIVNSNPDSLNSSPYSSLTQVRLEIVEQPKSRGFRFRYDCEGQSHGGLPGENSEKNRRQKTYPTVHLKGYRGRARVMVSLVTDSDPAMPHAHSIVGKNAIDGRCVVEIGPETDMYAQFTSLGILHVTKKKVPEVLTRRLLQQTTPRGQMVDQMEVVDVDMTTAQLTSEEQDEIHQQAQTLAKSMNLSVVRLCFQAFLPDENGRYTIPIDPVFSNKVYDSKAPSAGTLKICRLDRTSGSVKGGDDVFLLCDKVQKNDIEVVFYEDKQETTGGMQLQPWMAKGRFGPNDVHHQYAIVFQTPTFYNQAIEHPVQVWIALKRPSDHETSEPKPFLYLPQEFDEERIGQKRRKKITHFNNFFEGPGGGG

GST-Hu-p50 = GST-Hu-p50 (Homo sapiens, UniProt P19838 7-356)
Sequence of GST-Hu-p50 (P19838 7-356): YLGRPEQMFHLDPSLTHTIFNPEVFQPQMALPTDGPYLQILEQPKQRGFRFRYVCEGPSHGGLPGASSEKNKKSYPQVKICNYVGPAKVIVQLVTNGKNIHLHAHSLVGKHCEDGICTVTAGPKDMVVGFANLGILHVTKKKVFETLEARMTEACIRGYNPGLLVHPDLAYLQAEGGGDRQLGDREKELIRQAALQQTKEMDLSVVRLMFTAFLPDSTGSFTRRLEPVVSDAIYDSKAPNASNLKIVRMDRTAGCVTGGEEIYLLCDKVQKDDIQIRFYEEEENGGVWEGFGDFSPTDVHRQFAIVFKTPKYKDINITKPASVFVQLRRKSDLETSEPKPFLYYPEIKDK

| Sequence | binding signal (GST-Ap-NF-kB RHD) | binding signal [1] | binding signal [2] | binding signal (GST-Co-NF-kB) | binding signal (GST-Dm-Relish) | binding signal (GST-Aq-NF-kB) | binding signal (GST-Hu-p50) |
| --- | --- | --- | --- | --- | --- | --- | --- |
| CCGATTAACATCAAATTACCCCCTGATGTTAATCGGGTCTTGATTCGCTTGACGCTGCTG | 6.8 z-score | 5.57 z-score | 6.77 z-score | 8.18 z-score | 4.33 z-score | 5.57 z-score | 5.08 z-score |
| CCGATTAACATCAAAAAACTCCCTGATGTTAATCGGGTCTTGATTCGCTTGACGCTGCTG | 6.44 z-score | 8.22 z-score | 8.11 z-score | 3.38 z-score | 7.13 z-score | 7.46 z-score | 5.69 z-score |
| CCGATTAACATCAAGGGGGGAATTGATGTTAATCGGGTCTTGATTCGCTTGACGCTGCTG | 7.34 z-score | 7.02 z-score | 7.25 z-score | 7.24 z-score | 5.11 z-score | 5.89 z-score | 6.3 z-score |
| CCGATTAACATCAGGGATTTTACTGATGTTAATCGGGTCTTGATTCGCTTGACGCTGCTG | 3.97 z-score | 3.99 z-score | 2.96 z-score | 2.36 z-score | 7.1 z-score | 5.29 z-score | 3.96 z-score |
| CCGATTAACATCAAGGGGAATTATGATGTTAATCGGGTCTTGATTCGCTTGACGCTGCTG | 7.82 z-score | 10.5 z-score | 11.4 z-score | 6.37 z-score | 7.09 z-score | 7.24 z-score | 7.43 z-score |
| CCGATTAACATCACAAATTCCCCTGATGTTAATCGGGTCTTGATTCGCTTGACGCTGCTG | 9.44 z-score | 10.9 z-score | 12.6 z-score | 8.68 z-score | 8.67 z-score | 8.11 z-score | 7.34 z-score |
| CCGATTAACATCAGAATTCCCGATGATGTTAATCGGGTCTTGATTCGCTTGACGCTGCTG | 3.78 z-score | 4.69 z-score | 4.3 z-score | 3.92 z-score | 2.59 z-score | 3.28 z-score | 3.21 z-score |
| CCGATTAACATCAAATATCCCCTTGATGTTAATCGGGTCTTGATTCGCTTGACGCTGCTG | 8.05 z-score | 8.3 z-score | 9.01 z-score | 3.88 z-score | 6.97 z-score | 6.2 z-score | 6.19 z-score |
| CCGATTAACATCAAAAGTCCCCCTGATGTTAATCGGGTCTTGATTCGCTTGACGCTGCTG | 8.58 z-score | 8.14 z-score | 8.36 z-score | 7.93 z-score | 9.15 z-score | 7.54 z-score | 6.72 z-score |
| CCGATTAACATCAAATAACCCCCTGATGTTAATCGGGTCTTGATTCGCTTGACGCTGCTG | 7.15 z-score | 7.1 z-score | 7.94 z-score | 4.2 z-score | 8.44 z-score | 7.02 z-score | 6.17 z-score |
| CCGATTAACATCAAAATACCCCGTGATGTTAATCGGGTCTTGATTCGCTTGACGCTGCTG | 6.29 z-score | 5.39 z-score | 5.69 z-score | 5.77 z-score | 5.44 z-score | 5.69 z-score | 5.49 z-score |
| CCGATTAACATCAGGGGTTTCTATGATGTTAATCGGGTCTTGATTCGCTTGACGCTGCTG | 5.36 z-score | 4.73 z-score | 4.67 z-score | 1.76 z-score | 5.29 z-score | 4.5 z-score | 5.3 z-score |
| CCGATTAACATCAAAGTTTCCCCTGATGTTAATCGGGTCTTGATTCGCTTGACGCTGCTG | 7.96 z-score | 9.57 z-score | 12 z-score | 10.6 z-score | 5.37 z-score | 7.26 z-score | 6.85 z-score |
| CCGATTAACATCAGGGGAATCTATGATGTTAATCGGGTCTTGATTCGCTTGACGCTGCTG | 8.26 z-score | 8.91 z-score | 10.6 z-score | 7.29 z-score | 5.84 z-score | 5.95 z-score | 6.51 z-score |
| CCGATTAACATCACGGGTTTTCCTGATGTTAATCGGGTCTTGATTCGCTTGACGCTGCTG | 2.91 z-score | 2.73 z-score | 1.9 z-score | 1.18 z-score | 4.43 z-score | 4.99 z-score | 2.29 z-score |
| CCGATTAACATCAGGGAAACATATGATGTTAATCGGGTCTTGATTCGCTTGACGCTGCTG | 2.23 z-score | 3.74 z-score | 4.15 z-score | 5.27 z-score | 1.07 z-score | 4.73 z-score | 1.78 z-score |
| CCGATTAACATCAACATTCCCCCTGATGTTAATCGGGTCTTGATTCGCTTGACGCTGCTG | 7.55 z-score | 8.25 z-score | 8.8 z-score | 9.34 z-score | 4.3 z-score | 6.29 z-score | 6.48 z-score |
| CCGATTAACATCACCCCGTCCCCTGATGTTAATCGGGTCTTGATTCGCTTGACGCTGCTG | 4.62 z-score | 3.83 z-score | 3.99 z-score | 3.98 z-score | 2.65 z-score | 4.15 z-score | 3.21 z-score |
| CCGATTAACATCAGGAGCTCCCCTGATGTTAATCGGGTCTTGATTCGCTTGACGCTGCTG | 4.8 z-score | 2.61 z-score | 1.84 z-score | 2.71 z-score | 1.84 z-score | 4.7 z-score | 2.1 z-score |
| CCGATTAACATCAGGGGAAACTATGATGTTAATCGGGTCTTGATTCGCTTGACGCTGCTG | 6.82 z-score | 7.81 z-score | 10.9 z-score | 9.61 z-score | 3.46 z-score | 5.53 z-score | 6.14 z-score |
| CCGATTAACATCAAAAATTACCCTGATGTTAATCGGGTCTTGATTCGCTTGACGCTGCTG | 4.2 z-score | 7.43 z-score | 7.03 z-score | 4.09 z-score | 6.42 z-score | 6.93 z-score | 5.22 z-score |
| CCGATTAACATCAATAAACCCCCTGATGTTAATCGGGTCTTGATTCGCTTGACGCTGCTG | 7.76 z-score | 6.85 z-score | 7.79 z-score | 2.94 z-score | 9.45 z-score | 6.33 z-score | 6.85 z-score |
| CCGATTAACATCAGGGGAATCAATGATGTTAATCGGGTCTTGATTCGCTTGACGCTGCTG | 5.46 z-score | 6.47 z-score | 8.04 z-score | 5.78 z-score | 5.48 z-score | 4.26 z-score | 4.98 z-score |
